# Experimental data as given in PubChem BioAssay (Tox21).
# Results filed as inconclusive are left out. Where a call stands in place of a potency, no number is given. Activity calls are given as the source filed them. The call rests on the fitted dose curve; in most records, active means well fitted curve in the direction sought with a large enough effect in the repeat runs; inconclusive means weak or mixed curves; inactive means no such curve, though single readings can be large; an effect the other way counts as inactive or inconclusive.
# Legend:
# [1] = target: Cytochrome P450 2D6 (Homo sapiens) (UniProt P10635); experiment: Cytochrome P450 Family 2 Subfamily D Member 6 (CYP2D6) small molecule antagonists: luciferase reporter qHTS assay (AID 1671196); further: nearly all actives have a fitted effect of over 50% in size; further: potency means the concentration at half of the fitted maximal effect
# In short: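 Cell-free P450-Glo system: CYP2D6 with proluciferin substrate was pre-incubated with compound for 10 min, then reacted with NADPH regeneration for 1 h at room temperature. Luciferin product was detected after 20 min, and data were reported as relative luminescence units.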
# [2] = target: Cytochrome P450 2C9 (Homo sapiens) (UniProt P11712); experiment: Cytochrome P450 Family 2 Subfamily C Member 9 (CYP2C9) small molecule antagonists: luciferase reporter qHTS assay (AID 1671198); further: nearly all actives have a fitted effect of over 50% in size; further: potency means the concentration at half of the fitted maximal effect
# In short: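 Enzyme-substrate mix preincubated with compound 10 min at room temperature; reaction started with NADPH regeneration solution, 1 h 37C. Luminescent luciferin product read after 20 min detection reagent.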
# [3] = target: Cytochrome P450 1A2 (Homo sapiens) (UniProt P05177); experiment: Cytochrome P450 Family 1 Subfamily A Member 2 (CYP1A2) small molecule antagonists: luciferase reporter qHTS assay (AID 1671199); further: nearly all actives have a fitted effect of over 50% in size; further: potency means the concentration at half of the fitted maximal effect
# In short: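 P450-Glo CYP1A2 enzyme–proluciferin substrate mix with compound 10 min at room temperature, then NADPH regeneration 1 h at room temperature. Luciferin detection reagent added, luminescence read after 20 min; furafylline positive control.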
# [4] = target: Voltage-gated inwardly rectifying potassium channel KCNH2 (Homo sapiens) (UniProt Q12809); experiment: Human Ether-a-go-go-Related Gene (hERG) channel small molecule antagonists: fluorescence cell-based qHTS assay (AID 1671200);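 further: hERG-expressing U2OS cells given a thallium stimulus after FluxOR II dye loading; series mostly up to about 77 µM; nearly all actives have a fitted effect of over 50% in size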
# In short: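 Fluorescence at 540 nm emission (480 nm excitation) was recorded kinetically for 2 min at 1-second intervals once the thallium-containing stimulus reached cells previously loaded with FluxOR II dye.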
# [5] = target: Cytochrome P450 3A4 (Homo sapiens) (UniProt P08684); experiment: Cytochrome P450 Family 3 Subfamily A Member 4 (CYP3A4) small molecule antagonists: luciferase reporter qHTS assay (AID 1671201); further: nearly all actives have a fitted effect of over 50% in size; further: potency means the concentration at half of the fitted maximal effect
# In short: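 qHTS, 1536-well. CYP3A4 + proluciferin substrate, cpd 10 min RT → NADPH regen 1 h RT → detection reagent 20 min → luminescence (RLU). Ketoconazole positive control.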
# [6] = target: Cytochrome P450 2C19 (Homo sapiens) (UniProt P33261); experiment: Cytochrome P450 Family 2 Subfamily C Member 19 (CYP2C19) small molecule antagonists: luciferase reporter qHTS assay (AID 1671197); further: series mostly up to about 120 µM; nearly all actives have a fitted effect of over 65% in size
# In short: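 Luminescent readout of CYP2C19 activity: luciferin product detected 20 min after adding detection reagent. Before that, compound and enzyme-substrate mix preincubated 10 min at room temperature; NADPH-regenerating system started a 1 h, 37C reaction. Ketoconazole as positive control.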
# Cytochrome P450 3A4 (Homo sapiens), sequence (P08684 whole entry, looked up): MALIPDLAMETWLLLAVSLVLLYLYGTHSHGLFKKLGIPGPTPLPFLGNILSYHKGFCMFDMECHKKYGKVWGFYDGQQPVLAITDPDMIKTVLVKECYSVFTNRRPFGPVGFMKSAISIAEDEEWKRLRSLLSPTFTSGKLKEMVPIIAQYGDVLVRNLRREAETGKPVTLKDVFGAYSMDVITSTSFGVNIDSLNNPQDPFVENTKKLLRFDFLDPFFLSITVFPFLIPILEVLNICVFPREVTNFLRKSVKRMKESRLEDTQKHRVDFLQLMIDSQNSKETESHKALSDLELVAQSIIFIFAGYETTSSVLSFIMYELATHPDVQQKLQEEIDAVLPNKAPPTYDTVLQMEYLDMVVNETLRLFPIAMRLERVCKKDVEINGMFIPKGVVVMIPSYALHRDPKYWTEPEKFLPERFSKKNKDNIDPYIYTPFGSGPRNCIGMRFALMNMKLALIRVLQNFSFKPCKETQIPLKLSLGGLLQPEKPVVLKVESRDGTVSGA
# Cytochrome P450 1A2 (Homo sapiens), sequence (P05177 whole entry, looked up): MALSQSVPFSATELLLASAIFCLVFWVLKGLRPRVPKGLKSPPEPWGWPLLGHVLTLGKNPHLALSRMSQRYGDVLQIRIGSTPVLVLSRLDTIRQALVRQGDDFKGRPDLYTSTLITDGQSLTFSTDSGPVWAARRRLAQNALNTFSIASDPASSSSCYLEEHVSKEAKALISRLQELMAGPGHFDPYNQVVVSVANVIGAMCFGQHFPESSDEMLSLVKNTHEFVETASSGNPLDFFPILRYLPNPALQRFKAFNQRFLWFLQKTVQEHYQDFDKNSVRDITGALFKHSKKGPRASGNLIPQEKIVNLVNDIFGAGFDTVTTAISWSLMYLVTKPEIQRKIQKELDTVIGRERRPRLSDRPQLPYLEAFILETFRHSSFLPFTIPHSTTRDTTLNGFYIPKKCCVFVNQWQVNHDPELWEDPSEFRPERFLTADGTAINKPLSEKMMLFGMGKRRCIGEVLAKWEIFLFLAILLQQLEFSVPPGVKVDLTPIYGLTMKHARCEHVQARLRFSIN
# Voltage-gated inwardly rectifying potassium channel KCNH2 (Homo sapiens), sequence (Q12809 whole entry, looked up): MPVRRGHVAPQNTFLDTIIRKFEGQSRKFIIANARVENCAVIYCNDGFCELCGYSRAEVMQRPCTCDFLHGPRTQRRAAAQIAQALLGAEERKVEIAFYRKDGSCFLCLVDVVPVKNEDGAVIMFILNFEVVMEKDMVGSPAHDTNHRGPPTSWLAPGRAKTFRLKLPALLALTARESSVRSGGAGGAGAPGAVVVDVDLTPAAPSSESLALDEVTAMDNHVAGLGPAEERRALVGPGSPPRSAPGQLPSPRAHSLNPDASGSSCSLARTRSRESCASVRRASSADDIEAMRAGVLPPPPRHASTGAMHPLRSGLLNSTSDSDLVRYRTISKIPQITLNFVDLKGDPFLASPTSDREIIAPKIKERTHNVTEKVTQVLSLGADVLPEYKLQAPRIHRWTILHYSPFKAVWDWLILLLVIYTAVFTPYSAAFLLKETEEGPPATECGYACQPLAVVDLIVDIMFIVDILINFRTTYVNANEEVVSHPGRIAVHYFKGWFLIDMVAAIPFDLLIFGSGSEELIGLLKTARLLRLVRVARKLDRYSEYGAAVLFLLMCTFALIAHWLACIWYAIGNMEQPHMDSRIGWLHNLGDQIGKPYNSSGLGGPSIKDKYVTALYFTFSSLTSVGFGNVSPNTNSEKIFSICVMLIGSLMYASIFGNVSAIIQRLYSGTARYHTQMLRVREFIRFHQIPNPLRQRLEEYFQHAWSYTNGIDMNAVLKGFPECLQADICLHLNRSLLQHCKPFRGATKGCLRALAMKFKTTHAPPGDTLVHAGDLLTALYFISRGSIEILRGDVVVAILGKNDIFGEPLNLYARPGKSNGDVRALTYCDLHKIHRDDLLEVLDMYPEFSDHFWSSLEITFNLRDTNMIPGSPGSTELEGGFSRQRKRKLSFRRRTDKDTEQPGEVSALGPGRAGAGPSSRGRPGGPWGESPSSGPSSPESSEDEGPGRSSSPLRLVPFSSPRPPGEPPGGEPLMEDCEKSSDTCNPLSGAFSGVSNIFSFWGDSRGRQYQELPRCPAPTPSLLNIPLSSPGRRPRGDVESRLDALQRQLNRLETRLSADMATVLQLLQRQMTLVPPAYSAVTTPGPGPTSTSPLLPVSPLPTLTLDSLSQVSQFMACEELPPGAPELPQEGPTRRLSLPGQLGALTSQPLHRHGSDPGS
# Cytochrome P450 2D6 (Homo sapiens), sequence (P10635 whole entry, looked up): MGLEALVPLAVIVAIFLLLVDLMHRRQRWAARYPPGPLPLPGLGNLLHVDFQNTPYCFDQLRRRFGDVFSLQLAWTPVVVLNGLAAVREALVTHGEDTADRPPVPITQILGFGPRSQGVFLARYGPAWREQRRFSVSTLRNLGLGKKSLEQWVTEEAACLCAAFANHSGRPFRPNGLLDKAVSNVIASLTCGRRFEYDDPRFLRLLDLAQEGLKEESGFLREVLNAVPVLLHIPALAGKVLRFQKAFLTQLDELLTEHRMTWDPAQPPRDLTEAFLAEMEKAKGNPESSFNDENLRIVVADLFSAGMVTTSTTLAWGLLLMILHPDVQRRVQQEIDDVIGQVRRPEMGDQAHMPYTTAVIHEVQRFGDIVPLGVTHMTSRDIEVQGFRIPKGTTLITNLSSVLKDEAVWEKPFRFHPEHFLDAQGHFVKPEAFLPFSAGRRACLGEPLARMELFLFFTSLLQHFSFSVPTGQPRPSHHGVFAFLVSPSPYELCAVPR
# Cytochrome P450 2C9 (Homo sapiens), sequence (P11712 whole entry, looked up): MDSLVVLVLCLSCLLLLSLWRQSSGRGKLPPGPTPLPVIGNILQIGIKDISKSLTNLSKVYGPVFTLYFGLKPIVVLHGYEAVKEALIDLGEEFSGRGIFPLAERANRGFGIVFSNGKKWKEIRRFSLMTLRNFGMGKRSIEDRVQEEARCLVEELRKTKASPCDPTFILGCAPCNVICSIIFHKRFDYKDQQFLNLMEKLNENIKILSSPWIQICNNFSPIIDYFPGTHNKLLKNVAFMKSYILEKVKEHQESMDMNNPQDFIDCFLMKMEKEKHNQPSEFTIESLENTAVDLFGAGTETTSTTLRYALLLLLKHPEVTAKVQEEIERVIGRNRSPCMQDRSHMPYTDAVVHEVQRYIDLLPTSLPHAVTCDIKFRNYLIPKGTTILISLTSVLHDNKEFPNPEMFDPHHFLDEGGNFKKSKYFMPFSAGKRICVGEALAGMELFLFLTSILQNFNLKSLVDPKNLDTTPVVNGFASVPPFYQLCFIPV
# Cytochrome P450 2C19 (Homo sapiens), sequence (P33261 whole entry, looked up): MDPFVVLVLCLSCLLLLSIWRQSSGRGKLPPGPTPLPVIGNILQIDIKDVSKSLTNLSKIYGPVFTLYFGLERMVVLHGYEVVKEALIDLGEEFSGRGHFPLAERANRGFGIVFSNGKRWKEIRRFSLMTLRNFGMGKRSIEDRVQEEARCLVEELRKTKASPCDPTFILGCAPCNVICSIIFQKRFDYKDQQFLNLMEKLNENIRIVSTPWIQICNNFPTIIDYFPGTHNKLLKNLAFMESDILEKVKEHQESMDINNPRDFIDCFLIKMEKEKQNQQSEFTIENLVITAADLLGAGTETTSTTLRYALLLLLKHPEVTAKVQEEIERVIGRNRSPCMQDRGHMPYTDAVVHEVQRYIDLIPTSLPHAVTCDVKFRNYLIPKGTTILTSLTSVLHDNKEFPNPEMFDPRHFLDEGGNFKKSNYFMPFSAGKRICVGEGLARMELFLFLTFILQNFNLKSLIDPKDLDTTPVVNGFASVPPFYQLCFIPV
Structure (SMILES),Potency [1],Potency [2],Potency [3],Potency [4],Potency [5],Potency [6]
Cc1cc(C)cc(N)c1,5.09 µM (active),11.4 µM (active),36 µM (active),inactive,3.21 µM (active),–
Oc1cc2c(cc1O)[C@H]1c3ccc(O)c(O)c3OC[C@@]1(O)C2,36 µM (active),32.1 µM (active),–,inactive,–,–
CC(C)=CCC/C(C)=C/CC/C(C)=C/CCC(=O)OC/C=C(\C)CCC=C(C)C,inactive,inactive,inactive,inactive,inactive,–
CCN(CC)CCNC(=O)COc1ccc(OC)cc1,13.8 µM (active),inactive,inactive,inactive,inactive,–
CCCCCCCCCCCCCCN(CCO)CCO,7.96 µM (active),31.7 µM (active),17.8 µM (active),–,–,–
CCn1cc(C(=O)O)c(=O)c2cc(F)c(N3CCNCC3)cc21,inactive,inactive,inactive,inactive,inactive,–
CC(CCC(=O)O)C(=O)O (centres undefined),63.4 µM (active),inactive,–,inactive,inactive,–
Cc1cccc(O)c1N,45.3 µM (active),32 µM (active),10.1 µM (active),inactive,36 µM (active),–
O=C1Cc2cc(Cl)ccc2N1,inactive,17.4 µM (active),11 µM (active),inactive,inactive,–
CC1(C)[C@H](C(=O)O)N2C(=O)C[C@H]2S1(=O)=O,inactive,inactive,inactive,inactive,inactive,–
CCOC(=O)c1ccccc1C(=C1C=C(Br)C(=O)C(Br)=C1)c1cc(Br)c(O)c(Br)c1,inactive,23.7 µM (active),–,inactive,–,–
CC=C(Cl)Cl,inactive,inactive,inactive,inactive,inactive,–
CN(C(=O)CN(CCO)CC(=O)N(C)C(C)(C)Cc1ccccc1)C(C)(C)Cc1ccccc1,4.36 µM (active),30.9 µM (active),–,inactive,–,–
O=C=Nc1cccc(C(F)(F)F)c1,inactive,inactive,–,inactive,inactive,–
Cc1ccccc1S,28.5 µM (active),45.2 µM (active),50.7 µM (active),inactive,inactive,–
CN1C(=O)OC(C)(C)C1=O,inactive,–,–,inactive,inactive,inactive
CCOC(C)=O,inactive,inactive,inactive,inactive,inactive,–
